# Bioassay records as filed in PubChem BioAssay.
# This is a sample that favours compounds with a hit; in the whole collection about 3.3% have one here.
# UBC9 SUMO inh: inhibitors of in vitro SUMOylation cascade, primary screen, biochemical, HTRF, uHTS | inhibition, % at 35 µM | HTRF SUMOylation assay, SAE1/SAE2 + UBC9 | 290,000 tested, 0.36% active | SUMO-conjugating enzyme UBC9 (Homo sapiens), P63279; in the data active means inhibition above about 50%, passing the limit was not always enough
# Target sequence (P63279 whole entry, looked up): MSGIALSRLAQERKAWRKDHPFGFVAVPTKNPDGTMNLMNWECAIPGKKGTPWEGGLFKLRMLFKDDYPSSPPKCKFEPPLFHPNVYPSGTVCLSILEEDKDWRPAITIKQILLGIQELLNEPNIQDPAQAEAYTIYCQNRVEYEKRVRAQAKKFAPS
# sPLA2-III inh: human group III sPLA2 inhibitors, primary screen, biochemical, QFRET, BODIPY PC-A2 liposome substrate | Group 3 secretory phospholipase A2 (Homo sapiens), Q9NZ20 | QFRET BODIPY PC-A2 liposome hydrolysis, fluorescence | inhibition, % at 12.2 µM | 370,000 tested, 0.56% active | AID 743126, 2013;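 active means inhibition above mean plus 3 SD of compounds lying within the high and low control bounds, cut at about 19% in these data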
# UBC13 inh: UBC13 polyubiquitin chain formation inhibitors, primary screen, biochemical, TR-FRET, uHTS. AID 485273, 2010. inhibition, % at 20 µM. Ubiquitin-conjugating enzyme E2 N (Homo sapiens), P61088. 330,000 tested, 0.47% active; in the data active means inhibition above about 45%, passing the limit was not always enough
# Target sequence (P61088 whole entry, looked up): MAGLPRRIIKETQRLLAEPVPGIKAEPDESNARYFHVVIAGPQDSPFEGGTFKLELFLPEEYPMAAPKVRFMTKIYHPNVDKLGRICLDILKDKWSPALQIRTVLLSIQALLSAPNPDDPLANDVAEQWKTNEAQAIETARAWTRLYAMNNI
# GRIN3A LBD mod: binders of NR3A ligand-binding domain, primary screen, biophysical, differential scanning fluorimetry, uHTS; NR3A LBD differential scanning fluorimetry, Tm shift; 0% = protein alone, 100% = glycine-bound protein; Tm shift relative to glycine control, % at 25 µM; 340,000 tested, 2.5% active;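 active means melting temperature shift of at least 10% of the positive control shift, at one fixed dose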
# A number is an active result; . = inactive; ? = inconclusive; / = not tested or not shown.
SMILES,UBC9 SUMO inh,sPLA2-III inh,UBC13 inh,GRIN3A LBD mod
CC(=O)Nc1ccc(/C=N/NC(=O)CCN2CCN(c3ccccc3)CC2)cc1,.,.,.,33
O=[N+]([O-])c1cc(Cl)c(O)c2ncccc12,59,.,.,.
S=C(Nc1cccnc1)Nc1cccc2cnccc12,97,.,.,.
CCC[C@H]1[C@@H](OC(=O)NCc2cccs2)CC[C@@]23CCCN2C(=O)CCC[C@@H]13,/,.,/,/
Cc1ccc2c(c1)C(CS(=O)(=O)NCc1ccc(F)cc1)NC2 (configuration not stated),/,.,/,/
Cc1ccc2c(c1)N(CCCC(=O)N(C)Cc1ccccc1F)C(=O)CO2,/,.,/,/
O=C(NCC1OCCc2ccccc21)c1ccc(NC(=O)c2cccc(Br)c2)cc1 (configuration not stated),.,.,.,28
COc1cc(-c2ccc(Nc3ccccc3C(=O)O)c(OC)c2)ccc1Nc1ccccc1C(=O)O,?,.,.,38
CC(=O)N/C(=C\c1ccc(F)cc1)C(=O)NC(Cc1c[nH]c2ccccc12)C(=O)O (configuration not stated),.,.,.,13.7
c1ccc(Nc2nc(NCC3CCCO3)c3ccccc3n2)cc1 (configuration not stated),.,.,.,.
Cc1ccc(C(=O)OCC(=O)c2c[nH]c3ccccc23)cc1S(=O)(=O)N1CCCCC1,.,.,.,25
CCCn1c(CCNc2nc(-c3ccc(Cl)c([N+](=O)[O-])c3)cs2)nc2cc(Cl)c(Cl)cc21,.,.,.,13
O=C(Nc1nc(-c2ccco2)c(-c2ccco2)s1)C1CC(=O)N(c2ccc3c(c2)OCCO3)C1 (configuration not stated),83,.,.,.
COc1ccccc1C(=O)CSc1nnc(-c2ccncc2)n1-c1ccc(Cl)cc1,/,.,/,/
COc1ccc(NC(=O)CSc2nc3ccccc3c(=O)n2Cc2cccs2)c(OC)c1,.,/,.,/
O=C(O)c1ccn[nH]1,/,/,.,.
Cc1cc(C)cc(NC(=O)N2CCN(Cc3nc4ccccc4c(=O)[nH]3)CC2)c1,/,.,/,/
CCOC(=O)c1cc2occc2n1Cc1c(F)cccc1Cl,.,.,.,.
O=C(NCCc1ccc(F)cc1)c1ccc([N+](=O)[O-])cc1,.,.,.,.
CCc1ccc(NC(=O)c2ccc(OC)c([N+](=O)[O-])c2)cc1,.,.,.,12
Cc1ccc(SCC(=O)Nc2ccc(C(=O)Nc3ccc(O)cc3)cc2)cc1,.,.,.,18.9
Cc1cc(C)cc(NC(=O)Cn2nnc(C(=O)NCc3ccc(F)cc3)c2N)c1,.,.,.,34
CC(C)c1nnc(NC(=O)c2nc(S(=O)(=O)Cc3ccccc3)ncc2Cl)s1,.,.,.,.
Cc1cnc(NC(=O)Nc2ccc(Cl)cc2)s1,.,.,.,26
CN1C2=N[C@@H](c3ccc4c(c3)OCO4)CC(=O)N2/C(=C\c2ccccc2)[C@H]1c1ccccc1,/,.,/,/
SMILES,UBC9 SUMO inh,sPLA2-III inh,UBC13 inh,GRIN3A LBD mod
Cc1ccc(Cn2cc(CN3CC=CS3(=O)=O)nn2)cc1,/,.,/,/
CCn1c(SCc2ccccc2Cl)nnc1-c1ccccc1OC,/,.,/,/
COc1ccc2c(CC(=O)OCC(=O)c3ccc(F)cc3)coc2c1,.,.,.,19
O=C(Nc1ccc(Cl)cc1)Nc1nc(-c2ccccc2O)cs1,.,.,.,26
COc1cc(C(=O)N2C[C@H]3CC[C@H]2C3)ccc1OC1CCN(C(C)=O)CC1,.,.,.,13.1
O=C(N/N=C/c1cc(Br)ccc1O)Nc1ccccc1,.,.,.,28
Nc1[nH]c(C(=O)c2ccccc2)c(-c2ccc(Br)cc2)c1C(=O)N1CCN(CCO)CC1,/,.,/,/
CCCCCN1CCCCC(NC(=O)C2CCCCC2)C1=O (configuration not stated),/,.,/,/
COc1ccc(O)c(-c2cc(-c3ccc(F)cc3)n[nH]2)c1,.,.,.,.
COc1cccc(-c2csc(NC(=O)Nc3ccccc3)n2)c1,.,.,.,32
COc1cccc(C(=O)Nc2nc(-c3ccc4c(c3)OCO4)cs2)c1,.,.,.,25
CCCN1CCN(CCCNC(=O)c2ccc3c(c2)NC(=O)c2ccccc2S3)CC1,.,.,.,42
O=C(Nc1ccccc1)OC1CC2CC1[C@H]1CCCCN1[C@H]2Cc1ccccc1 (some centres not stated),/,.,/,/
O=C(CCc1ccccc1-c1ccccc1CCNC(=O)c1c(F)cccc1F)NCc1ccccc1,/,.,/,/
